Tests used:
Conditions in all cases: concentration: 1 μM, replicates: in singlicate; n = 1
CAMK2D = tested on: CAMK2D
CAMK2G = tested on: CAMK2G
CAMK4 = tested on: CAMK4
CAMKK1 = tested on: CAMKK1
CAMKK2 = tested on: CAMKK2
CASK = tested on: CASK
CDC2L1 = tested on: T1, CDC2L1
T1 construct: gene CDK11B

CDC2L2 = tested on: CDC2L2
CDC2L5 = tested on: T2, CDC2L5
T2 construct: gene CDK13

CDK11 = tested on: T3, CDK11
T3 construct: gene CDK19

CDK2 = tested on: CDK2
CDK3 = tested on: CDK3
CDK4-cyclinD1 = tested on: CDK4-cyclinD1
CDK4-cyclinD3 = tested on: CDK4-cyclinD3
CDK4 = tested on: CDK4
CDK5 = tested on: CDK5
CDK7 = tested on: CDK7
CDK8 = tested on: CDK8
CDK9 = tested on: CDK9
CDKL1 = tested on: CDKL1
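Further: KINOMEscan kinase panel screen.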

## FC(F)(F)c1ccc(-c2nn3ncccc3c2-c2ccnc(Nc3cccc(C(F)(F)F)c3)n2)cc1 [GW828205]
CAMK2D
  %Inh: 0%
CAMK2G
  %Inh: 0%
CAMK4
  %Inh: 17%
CAMKK1
  %Inh: 6%
CAMKK2
  %Inh: 0%
CASK
  %Inh: 0%
CDC2L1
  %Inh: 0%
CDC2L2
  %Inh: 3%
CDC2L5
  %Inh: 0%
CDK11
  %Inh: 0%
CDK2
  %Inh: 1%
CDK3
  %Inh: 0%
CDK4-cyclinD1
  %Inh: 2%
CDK4-cyclinD3
  %Inh: 0%
CDK4
  %Inh: 0%
CDK5
  %Inh: 0%
CDK7
  %Inh: 0%
CDK8
  %Inh: 32%
CDK9
  %Inh: 0%
CDKL1
  %Inh: 55%

## OCCOCCn1ccc2ncnc(Nc3ccc(Oc4cccc(Cl)c4)c(Cl)c3)c21
CAMK2D
  %Inh: 0%
CAMK2G
  %Inh: 0%
CAMK4
  %Inh: 0%
CAMKK1
  %Inh: 0%
CAMKK2
  %Inh: 0%
CASK
  %Inh: 0%
CDC2L1
  %Inh: 0%
CDC2L2
  %Inh: 0%
CDC2L5
  %Inh: 0%
CDK11
  %Inh: 0%
CDK2
  %Inh: 0%
CDK3
  %Inh: 0%
CDK4-cyclinD1
  %Inh: 0%
CDK4-cyclinD3
  %Inh: 0%
CDK4
  %Inh: 0%
CDK5
  %Inh: 0%
CDK7
  %Inh: 0%
CDK8
  %Inh: 0%
CDK9
  %Inh: 0%
CDKL1
  %Inh: 0%

## O=C(Nc1ccccc1F)NC1CCN(c2ccnc(Nc3ccc(F)cc3)n2)C1 (centres unmarked) [GSK1379722]
CAMK2D
  %Inh: 0%
CAMK2G
  %Inh: 12%
CAMK4
  %Inh: 0%
CAMKK1
  %Inh: 0%
CAMKK2
  %Inh: 3%
CASK
  %Inh: 17%
CDC2L1
  %Inh: 0%
CDC2L2
  %Inh: 0%
CDC2L5
  %Inh: 0%
CDK11
  %Inh: 19%
CDK2
  %Inh: 0%
CDK3
  %Inh: 16%
CDK4-cyclinD1
  %Inh: 0%
CDK4-cyclinD3
  %Inh: 2%
CDK4
  %Inh: 31%
CDK5
  %Inh: 0%
CDK7
  %Inh: 0%
CDK8
  %Inh: 22%
CDK9
  %Inh: 0%
CDKL1
  %Inh: 18%

## CNc1nccc(-c2c(-c3ccc(F)cc3)ncn2C2CCN(C)CC2)n1 [SB-222903]
CAMK2D
  %Inh: 0%
CAMK2G
  %Inh: 0%
CAMK4
  %Inh: 7%
CAMKK1
  %Inh: 0%
CAMKK2
  %Inh: 0%
CASK
  %Inh: 11%
CDC2L1
  %Inh: 4%
CDC2L2
  %Inh: 13%
CDC2L5
  %Inh: 0%
CDK11
  %Inh: 0%
CDK2
  %Inh: 0%
CDK3
  %Inh: 0%
CDK4-cyclinD1
  %Inh: 0%
CDK4-cyclinD3
  %Inh: 0%
CDK4
  %Inh: 0%
CDK5
  %Inh: 0%
CDK7
  %Inh: 0%
CDK8
  %Inh: 46%
CDK9
  %Inh: 1%
CDKL1
  %Inh: 13%

## NC(=O)c1sc(-n2cnc3ccccc32)cc1OCc1ccccc1F [GSK1024306]
CAMK2D
  %Inh: 0%
CAMK2G
  %Inh: 14%
CAMK4
  %Inh: 0%
CAMKK1
  %Inh: 0%
CAMKK2
  %Inh: 10%
CASK
  %Inh: 49%
CDC2L1
  %Inh: 0%
CDC2L2
  %Inh: 0%
CDC2L5
  %Inh: 0%
CDK11
  %Inh: 8%
CDK2
  %Inh: 0%
CDK3
  %Inh: 0%
CDK4-cyclinD1
  %Inh: 0%
CDK4-cyclinD3
  %Inh: 0%
CDK4
  %Inh: 33%
CDK5
  %Inh: 0%
CDK7
  %Inh: 0%
CDK8
  %Inh: 37%
CDK9
  %Inh: 0%
CDKL1
  %Inh: 10%

## COc1cc2c(Nc3cccc(NC(=O)c4ccccc4)c3)ncnc2cc1OCCCN1CCOCC1 [GSK223810]
CAMK2D
  %Inh: 0%
CAMK2G
  %Inh: 15%
CAMK4
  %Inh: 0%
CAMKK1
  %Inh: 1%
CAMKK2
  %Inh: 0%
CASK
  %Inh: 6%
CDC2L1
  %Inh: 0%
CDC2L2
  %Inh: 11%
CDC2L5
  %Inh: 0%
CDK11
  %Inh: 3%
CDK2
  %Inh: 0%
CDK3
  %Inh: 5%
CDK4-cyclinD1
  %Inh: 0%
CDK4-cyclinD3
  %Inh: 0%
CDK4
  %Inh: 0%
CDK5
  %Inh: 0%
CDK7
  %Inh: 0%
CDK8
  %Inh: 14%
CDK9
  %Inh: 0%
CDKL1
  %Inh: 0%

## Clc1cc(Nc2ncnc3cc[nH]c23)ccc1OCc1ccccn1
CAMK2D
  %Inh: 19%
CAMK2G
  %Inh: 0%
CAMK4
  %Inh: 0%
CAMKK1
  %Inh: 0%
CAMKK2
  %Inh: 0%
CASK
  %Inh: 0%
CDC2L1
  %Inh: 12%
CDC2L2
  %Inh: 15%
CDC2L5
  %Inh: 0%
CDK11
  %Inh: 29%
CDK2
  %Inh: 8%
CDK3
  %Inh: 1%
CDK4-cyclinD1
  %Inh: 10%
CDK4-cyclinD3
  %Inh: 0%
CDK4
  %Inh: 10%
CDK5
  %Inh: 22%
CDK7
  %Inh: 29%
CDK8
  %Inh: 0%
CDK9
  %Inh: 30%
CDKL1
  %Inh: 16%

## COc1cc2ncnc(Nc3ccc(OCc4ccccc4Br)c(Cl)c3)c2cc1OC.Cl [GI261590]
CAMK2D
  %Inh: 0%
CAMK2G
  %Inh: 14%
CAMK4
  %Inh: 0%
CAMKK1
  %Inh: 0%
CAMKK2
  %Inh: 0%
CASK
  %Inh: 0%
CDC2L1
  %Inh: 2%
CDC2L2
  %Inh: 18%
CDC2L5
  %Inh: 0%
CDK11
  %Inh: 21%
CDK2
  %Inh: 0%
CDK3
  %Inh: 8%
CDK4-cyclinD1
  %Inh: 13%
CDK4-cyclinD3
  %Inh: 6%
CDK4
  %Inh: 8%
CDK5
  %Inh: 18%
CDK7
  %Inh: 0%
CDK8
  %Inh: 0%
CDK9
  %Inh: 9%
CDKL1
  %Inh: 20%

## CC(C)(C)OC(=O)NC1CCCN(c2cc(-c3ccc4c(N)n[nH]c4c3)nc(N)n2)C1 (centres unmarked) [GSK2286096]
CAMK2D
  %Inh: 16%
CAMK2G
  %Inh: 18%
CAMK4
  %Inh: 0%
CAMKK1
  %Inh: 0%
CAMKK2
  %Inh: 32%
CASK
  %Inh: 2%
CDC2L1
  %Inh: 8%
CDC2L2
  %Inh: 0%
CDC2L5
  %Inh: 0%
CDK11
  %Inh: 38%
CDK2
  %Inh: 0%
CDK3
  %Inh: 0%
CDK4-cyclinD1
  %Inh: 0%
CDK4-cyclinD3
  %Inh: 0%
CDK4
  %Inh: 0%
CDK5
  %Inh: 0%
CDK7
  %Inh: 0%
CDK8
  %Inh: 0%
CDK9
  %Inh: 2%
CDKL1
  %Inh: 0%

## CCc1nc(-c2cccc(C)c2)c(-c2ccnc(NC(=O)c3ccccc3)c2)s1
CAMK2D
  %Inh: 0%
CAMK2G
  %Inh: 10%
CAMK4
  %Inh: 0%
CAMKK1
  %Inh: 4%
CAMKK2
  %Inh: 7%
CASK
  %Inh: 0%
CDC2L1
  %Inh: 11%
CDC2L2
  %Inh: 2%
CDC2L5
  %Inh: 12%
CDK11
  %Inh: 5%
CDK2
  %Inh: 0%
CDK3
  %Inh: 0%
CDK4-cyclinD1
  %Inh: 15%
CDK4-cyclinD3
  %Inh: 6%
CDK4
  %Inh: 13%
CDK5
  %Inh: 21%
CDK7
  %Inh: 24%
CDK8
  %Inh: 1%
CDK9
  %Inh: 0%
CDKL1
  %Inh: 0%

## Cc1ccc(C)c(NC(=O)NCCNc2ccnc(Nc3ccc(F)cc3)n2)c1 [GSK1379878]
CAMK2D
  %Inh: 18%
CAMK2G
  %Inh: 21%
CAMK4
  %Inh: 0%
CAMKK1
  %Inh: 0%
CAMKK2
  %Inh: 2%
CASK
  %Inh: 0%
CDC2L1
  %Inh: 0%
CDC2L2
  %Inh: 17%
CDC2L5
  %Inh: 0%
CDK11
  %Inh: 6%
CDK2
  %Inh: 0%
CDK3
  %Inh: 0%
CDK4-cyclinD1
  %Inh: 0%
CDK4-cyclinD3
  %Inh: 0%
CDK4
  %Inh: 43%
CDK5
  %Inh: 0%
CDK7
  %Inh: 0%
CDK8
  %Inh: 29%
CDK9
  %Inh: 0%
CDKL1
  %Inh: 0%

## O=c1cc(N2CCOCC2)nc2n(Cc3cccc(Cl)c3)ccn12 [GSK2296823]
CAMK2D
  %Inh: 0%
CAMK2G
  %Inh: 3%
CAMK4
  %Inh: 0%
CAMKK1
  %Inh: 17%
CAMKK2
  %Inh: 0%
CASK
  %Inh: 3%
CDC2L1
  %Inh: 0%
CDC2L2
  %Inh: 6%
CDC2L5
  %Inh: 0%
CDK11
  %Inh: 0%
CDK2
  %Inh: 0%
CDK3
  %Inh: 3%
CDK4-cyclinD1
  %Inh: 0%
CDK4-cyclinD3
  %Inh: 13%
CDK4
  %Inh: 0%
CDK5
  %Inh: 0%
CDK7
  %Inh: 0%
CDK8
  %Inh: 0%
CDK9
  %Inh: 0%
CDKL1
  %Inh: 9%

## FC(F)(F)c1ccc(-c2cc(-c3c[nH]nc3-c3ccccn3)ccn2)cc1 [GW599550]
CAMK2D
  %Inh: 12%
CAMK2G
  %Inh: 27%
CAMK4
  %Inh: 0%
CAMKK1
  %Inh: 11%
CAMKK2
  %Inh: 23%
CASK
  %Inh: 0%
CDC2L1
  %Inh: 0%
CDC2L2
  %Inh: 26%
CDC2L5
  %Inh: 0%
CDK11
  %Inh: 17%
CDK2
  %Inh: 2%
CDK3
  %Inh: 20%
CDK4-cyclinD1
  %Inh: 11%
CDK4-cyclinD3
  %Inh: 0%
CDK4
  %Inh: 35%
CDK5
  %Inh: 0%
CDK7
  %Inh: 0%
CDK8
  %Inh: 32%
CDK9
  %Inh: 0%
CDKL1
  %Inh: 2%

## Cl.O=S(=O)(c1cccc(F)c1)c1ccc(Nc2ncnc3cc(Br)sc23)cc1Cl [GSK306886]
CAMK2D
  %Inh: 9%
CAMK2G
  %Inh: 0%
CAMK4
  %Inh: 0%
CAMKK1
  %Inh: 0%
CAMKK2
  %Inh: 20%
CASK
  %Inh: 47%
CDC2L1
  %Inh: 3%
CDC2L2
  %Inh: 20%
CDC2L5
  %Inh: 0%
CDK11
  %Inh: 0%
CDK2
  %Inh: 6%
CDK3
  %Inh: 44%
CDK4-cyclinD1
  %Inh: 0%
CDK4-cyclinD3
  %Inh: 7%
CDK4
  %Inh: 17%
CDK5
  %Inh: 0%
CDK7
  %Inh: 0%
CDK8
  %Inh: 0%
CDK9
  %Inh: 6%
CDKL1
  %Inh: 19%

## Cl.Cl.c1ccc(-c2cc3ccncc3cc2OC2CCNCC2)cc1 [GSK1122999]
CAMK2D
  %Inh: 26%
CAMK2G
  %Inh: 20%
CAMK4
  %Inh: 43%
CAMKK1
  %Inh: 0%
CAMKK2
  %Inh: 30%
CASK
  %Inh: 16%
CDC2L1
  %Inh: 15%
CDC2L2
  %Inh: 5%
CDC2L5
  %Inh: 0%
CDK11
  %Inh: 12%
CDK2
  %Inh: 0%
CDK3
  %Inh: 10%
CDK4-cyclinD1
  %Inh: 0%
CDK4-cyclinD3
  %Inh: 0%
CDK4
  %Inh: 11%
CDK5
  %Inh: 0%
CDK7
  %Inh: 0%
CDK8
  %Inh: 15%
CDK9
  %Inh: 2%
CDKL1
  %Inh: 10%

## Fc1cccc(COc2ccc(Nc3ncnc4nn5ccccc5c34)cc2Cl)c1 [GW689066]
CAMK2D
  %Inh: 0%
CAMK2G
  %Inh: 10%
CAMK4
  %Inh: 0%
CAMKK1
  %Inh: 5%
CAMKK2
  %Inh: 0%
CASK
  %Inh: 0%
CDC2L1
  %Inh: 0%
CDC2L2
  %Inh: 0%
CDC2L5
  %Inh: 0%
CDK11
  %Inh: 2%
CDK2
  %Inh: 0%
CDK3
  %Inh: 0%
CDK4-cyclinD1
  %Inh: 13%
CDK4-cyclinD3
  %Inh: 0%
CDK4
  %Inh: 33%
CDK5
  %Inh: 0%
CDK7
  %Inh: 0%
CDK8
  %Inh: 37%
CDK9
  %Inh: 0%
CDKL1
  %Inh: 0%

From publication PMC5540273 (PLoS ONE, 2017)
